High-throughput results deposited in PubChem BioAssay by Sanford-Burnham Center for Chemical Genomics.
TIM10 inh – growth inhibitors of isogenic TIM10 control yeast, primary screen, counter-screen for tim10-1 yeast inhibitor project, luminescence, uHTS | S. cerevisiae TIM10 strain growth, BacTiter-Glo luminescence, 24 h | inhibition, % at 10 µM | 330,000 tested, 1.4% active | AID 463195, 2010;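 active = inhibition of 40% or more at the single tested concentration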;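 also: wild-type TIM10 isogenic control strain grown at permissive 25 °C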
tim10-1 inh – growth inhibitors of tim10-1 mutant yeast, primary screen, luminescence, uHTS; S. cerevisiae tim10-1 ts strain growth, BacTiter-Glo, 24 h; inhibition, % at 20 µM; 330,000 tested, 2.2% active; AID 463190, 2010;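 active = inhibition of at least 40%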;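 also: mutant grown at 25 °C; 0% = DMSO wells with yeast and 100% = wells holding no yeast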
Mdm2 MdmX PPI – inhibitors of human Mdm2-MdmX association, primary screen, cell-based, luminescence, split luciferase, SaOS-2, uHTS | Protein Mdm4 (Homo sapiens) + E3 ubiquitin-protein ligase Mdm2 (Homo sapiens), … | SaOS-2 split-luciferase Mdm2/MdmX complementation | inhibition, % at 8 µM | 330,000 tested, 3% active | AID 485346, 2010;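 active = inhibition of at least 50% at 8 µM in the primary screen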
tim23-1 inh – growth inhibitors of tim23-1 mutant yeast, primary screen, luminescence, uHTS | inhibition, % at 20 µM | AID 463212, 2010 | 330,000 tested, 1.3% active | S. cerevisiae tim23-1 growth, BacTiter-Glo luminescence, 24 h;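 active = growth inhibition of the mutant yeast at or above 50%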;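 also: temperature-sensitive mutant grown at 25 °C; plate controls were DMSO-treated mutant yeast for no effect and medium wells lacking yeast for full effect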
MPTP block – mitochondrial permeability transition pore inhibitors, primary screen, biochemical, isolated mouse mitochondria, absorbance; Ca2+ swelling absorbance, 30 min; inhibition, % at 10 µM; 360,000 tested, 1.4% active;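 active = inhibition of 50% or more, scaled per plate between neutral and stimulator controls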;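 also: 0% = DMSO wells given calcium and 100% = 1 mM EGTA wells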
Mdm2 MdmX conf – Mdm2-MdmX complex disruptors, retested hits, confirmation, luminescence, single concentration; shares compounds with Mdm2 MdmX PPI; 10,000 tested, 55% active; inhibition, % at 8 µM; Mdm2-MdmX binding, luminescent assay; in the data active = inhibition above about 40%
Full FLuc ctr – full-length luciferase signal inhibition, confirmation, counter-screen for Mdm2/MdmX interaction inhibitor project, cell-based, single concentration, SaOS-2; 6,200 tested, 77% active; inhibition, % at 8 µM; AID 504607, 2011; shares compounds with Mdm2 MdmX PPI; SaOS-2 full-length luciferase counterscreen, luminescence;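 active = mean inhibition at 8 µM reaching about 37%, which flags the compound as non-specific, limit read from the data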;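 also: p53-null SaOS-2 cells with luciferase driven by a doxycycline-inducible promoter; compound on cells about two nights before reading with doxycycline added after day one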
* = called active by the depositor; / = no result shown. An excerpt weighted towards active compounds, which were near 6.3% of everything screened.

SMILES	TIM10 inh	tim10-1 inh	Mdm2 MdmX PPI	tim23-1 inh	MPTP block	Mdm2 MdmX conf	Full FLuc ctr
Cc1[nH]c2ccccc2c1C(=O)C(=O)NCc1nnnn1-c1ccc(F)cc1	/	/	/	/	0.1	/	/
CCN1CCCC1CNC(=O)C1CCN(Cc2nc(-c3cccc(Br)c3)oc2C)CC1 (centres undefined)	-15.1	-14.5	83.6*	-68.9	-9.8	99.9*	3.9
COc1ccc(OC)c(S(=O)(=O)Nc2ccc(-c3ccc4nnc(C)n4n3)cc2)c1	-6.5	15.6	51.1*	18.6	-1.3	61.0*	65.1*
CC(SC1=NCCS1)C(=O)Nc1nnc(-c2ccc(Br)cc2)s1 (centres undefined)	-4.3	-3.2	52.2*	19.9	2.2	18.6	/
CCc1ccc(S(=O)(=O)Nc2cc3c(cc2C)n(C)c(=O)n3C)cc1	0.8	14.7	57.9*	8.2	11.8	55.0*	59.5*
Cn1cccc1/C=N/NC(=O)c1sc2cc(Cl)ccc2c1Cl	-27.6	-12.4	73.5*	-28.0	/	36.0	47.7*
Cn1nc(C(F)(F)F)c(C#N)c1N1CCN(c2ccc(F)cc2)CC1	10.3	-18.4	56.3*	2.9	-3.3	20.4	/
COc1ccccc1NC(=O)c1oc2ccccc2c1NC(=O)c1cc(OC)c(OC)c(OC)c1	2.5	5.3	70.5*	-16.2	0.5	62.1*	54.0*
CN1CCN(c2ccc(NC(=O)c3ccc([N+](=O)[O-])o3)cc2Cl)CC1	-13.0	3.2	64.4*	13.1	-1.0	49.8*	18.7
Cn1ncc(N=Cc2ccccc2[N+](=O)[O-])c1C(N)=O	2.4	21.6	19.6	14.9	0.1	/	/
COc1ccc(C(=O)c2cc([N+](=O)[O-])ccc2N2CCCC2)cc1	17.6	28.9	50.0*	19.4	-0.2	63.5*	52.9*
CN(C)c1ccc(-c2ccnc3c2CC(C)(C(=O)NCC2CC2)O3)cc1 (centres undefined)	/	/	/	/	0.0	/	/
C[C@H](CO)N1C[C@H](C)[C@@H](CN(C)Cc2ccc(C(=O)O)cc2)Oc2ncc(Br)cc2C1=O	/	/	/	/	-0.2	/	/
C[C@@H]1CN([C@@H](C)CO)C(=O)c2cccc(NC(=O)Nc3ccc(F)cc3)c2O[C@@H]1CN(C)Cc1ccc(Oc2ccccc2)cc1	4.1	-1.4	76.3*	6.4	-1.1	22.0	/
Cc1ccc(C)c(NS(=O)(=O)c2ccc(-c3cnc(C4CC4)o3)cc2)c1	0.2	35.9	71.3*	42.4	5.6	54.8*	80.5*
CC(C)C[C@H]1CNC(=S)N1C[C@H]1CCCN1C[C@H](CC(C)C)N1C[C@H](Cc2ccc(O)cc2)N(CC2CCCCC2)C1=S	/	/	/	/	5.8	/	/
COc1cc2sc(NC(=O)c3ccco3)nc2cc1Cl	-24.8	-12.1	63.6*	2.0	0.7	-56.1	/
CNC(=O)C1CN(C(=O)c2nn(Cc3ccccc3)c(=O)c3ccccc23)c2ccccc2O1 (centres undefined)	/	/	/	/	-0.5	/	/
COc1ccc(C(=O)NC(=S)NNC(=O)Cc2cccs2)cc1	-0.9	21.7	23.0	-23.4	-0.8	/	/
Cn1nc(OC(=O)Nc2ccccc2)cc1C(F)(F)F	5.3	-15.8	-14.4	-16.1	/	/	/
CCC1CN(C)C2Cc3c([nH]c4ccccc34)C(=O)CC1C2C(=O)OC (centres undefined)	11.2	24.4	-19.7	31.2	0.0	/	/
O=C1c2ccccc2S(=O)(=O)N1Cc1nc2ccccc2s1	0.1	18.5	90.1*	21.8	1.6	87.3*	32.9
CC(C)OCCCNC(=O)c1c(N)n(/N=C/c2cccs2)c2nc3ccccc3nc12	3.4	9.4	14.7	11.3	1.9	/	/
CC(NC(=O)/C(C#N)=C1\N=C(NC(=O)c2ccco2)c2ccccc21)c1ccccc1 (centres undefined)	0.9	19.3	66.8*	29.4	3.7	12.1	/
O=C(N/N=C/c1cc(Br)cs1)c1ccc2c(c1)OCCO2	20.0	-40.9	3.3	45.6	-0.5	/	/
SMILES	TIM10 inh	tim10-1 inh	Mdm2 MdmX PPI	tim23-1 inh	MPTP block	Mdm2 MdmX conf	Full FLuc ctr
COc1cc(C(=O)NCCCCCCNC(=O)c2cc(OC)c(OC)c(OC)c2)cc(OC)c1OC	-2.6	-15.0	52.4*	5.9	-0.4	37.9	/
CCOC(=O)C1CCN(c2ccccc2CN2CCN(c3ccccc3OCC)CC2)CC1	14.8	35.4	63.3*	24.1	1.4	37.8	71.4*
Cc1ccc(S(=O)(=O)N(C)c2ccc(OC(C)C(=O)N(C)c3ccccc3)cc2)cc1 (centres undefined)	15.8	28.0	18.4	15.2	-0.2	/	/
C=CCn1c(O)c(N=NC(=S)Nc2cccc(C)c2)c2ccccc21	38.9	36.5	61.0*	25.6	-2.7	55.4*	33.1
CC(C)(C)NC(=O)C(c1ccc(O)cc1)N(Cc1ccc2c(c1)OCO2)C(=O)CCl (centres undefined)	/	/	/	/	-1.6	/	/
O=C(NNC(=O)C1CCN(S(=O)(=O)c2ccc(Cl)cc2)CC1)c1ccccc1O	-8.0	1.4	55.7*	15.9	-1.1	59.1*	45.8*
Cc1ccc(/C=N/NC(=O)c2cc(-c3ccc(C)o3)[nH]n2)cc1	2.8	-2.2	50.1*	6.2	3.8	54.4*	50.3*
CC(=O)Nc1cccc(-c2ccnc3c2CC(C(=O)NCCC(F)(F)F)O3)c1 (centres undefined)	/	/	/	/	1.5	/	/
Cc1cc(C(=O)OCC(=O)Nc2ccc(F)cc2[N+](=O)[O-])c2ccccc2n1	0.6	14.6	52.0*	1.7	-0.5	50.6*	100.2*
COC(=O)C1(C)CCCC2(C)C3CCC(C(C)C)C(CO)C3C(CO)CC12 (centres undefined)	/	/	/	/	0.0	/	/
Cc1nc(N2CCCCC2)[nH]c(=O)c1CN(C)N=O	/	/	/	/	2.8	/	/
N#CCCn1cc(C(=O)CN2C(=O)NC3(CCc4ccccc43)C2=O)c2ccccc21 (centres undefined)	/	/	/	/	-2.4	/	/
O=C(Nc1ccccc1N1CCCCC1)c1ccc(-c2cc(Cl)ccc2Cl)o1	-3.4	-3.4	50.1*	12.9	5.1	-13.8	/
CC(=O)Nc1cccc(Nc2nc(-c3ccccc3)nc3ccccc23)c1	20.6	24.8	37.3	18.5	0.4	/	/
Cc1ccc(Cn2ccsc2=NC(=O)CCl)cc1	17.4	24.0	98.8*	13.7	-1.1	99.3*	59.0*
O=C(NCCc1ccc(F)cc1)c1ccc(S(=O)(=O)N2CCCC2)cc1	22.0	19.9	19.4	36.2	-1.3	/	/
